Among all 5,500 compounds or so, about 2,000 (36%) were called active. Roughly 18% stayed inconclusive and do not appear here. No stated cut-off is given here; in the data, active means normalized growth mostly below about 0.91 (no sharp cut-off); inconclusive means no clear call, values can overlap the other calls; inactive means mostly above about 0.92. This is one part of the list.
Assay: chemical genetic growth profiling, strain panel (AID 1159580);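 further: tested at 20 µM; growth read once vehicle control cultures reached saturation at 30 °C; 1 = growth at the plate median or of vehicle wells; lower values mean less growth of the strain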
Settings: growth OD

Measured: normalized growth

Cc1onc(-c2c(Cl)cccc2Cl)c1C(=O)N[C@@H]1C(=O)N2[C@@H]1SC(C)(C)[C@@H]2C(=O)O
inactive: S. cerevisiae deletion strains, locus YJR066W, strain TOR1, active compounds read low 0.946 | S. cerevisiae deletion strains, locus YJR075W, strain HOC1, active compounds read low 1.02 | S. cerevisiae deletion strains, locus YKL009W, strain mrt4, active compounds read low 0.986 | S. cerevisiae deletion strains, locus YKL068W, active compounds read low 1.01 | S. cerevisiae deletion strains, locus YKL085W, strain MDH1 (second series), active compounds read low 0.999 | S. cerevisiae deletion strains, locus YKL085W, strain MDH1, active compounds read low 0.999 | S. cerevisiae deletion strains, locus YKL160W, strain elf1, active compounds read low 0.982 | S. cerevisiae deletion strains, locus YKL190W, strain CNB1, active compounds read low 1.01 | S. cerevisiae deletion strains, locus YKR001C, strain vps1, active compounds read low 1 | S. cerevisiae deletion strains, locus YKR091W, strain srl3, active compounds read low 1 | S. cerevisiae deletion strains, locus YLL001W, strain dnm1, active compounds read low 0.962 | S. cerevisiae deletion strains, locus YLL026W, active compounds read low 1 | S. cerevisiae deletion strains, locus YLL041C, strain sdh2, active compounds read low 0.987 | S. cerevisiae deletion strains, locus YLR027C, strain aat2, active compounds read low 0.991 | S. cerevisiae deletion strains, locus YLR039C, strain RIC1, active compounds read low 1.03 | S. cerevisiae deletion strains, locus YLR058C, strain SHM2, active compounds read low 1.02 | S. cerevisiae deletion strains, locus YLR102C, strain apc9, active compounds read low 0.994 | S. cerevisiae deletion strains, locus YLR113W, strain HOG1, active compounds read low 1.06 | S. cerevisiae deletion strains, locus YLR221C, strain rsa3, active compounds read low 1.05 | S. cerevisiae deletion strains, locus YLR258W, strain gsy2, active compounds read low 1.02 | S. cerevisiae deletion strains, locus YLR262C, strain YPT6 (second series), active compounds read low 0.961 | S. cerevisiae deletion strains, locus YLR262C, strain YPT6, active compounds read low 1.02 | S. cerevisiae deletion strains, locus YLR268W, strain sec22, active compounds read low 0.987 | S. cerevisiae deletion strains, locus YLR320W, strain mms22, active compounds read low 1.06 | S. cerevisiae deletion strains, locus YLR330W, strain CHS5, active compounds read low 1.02 | S. cerevisiae deletion strains, locus YLR342W, strain FKS1 (second series), active compounds read low 1.04 | S. cerevisiae deletion strains, locus YLR342W, strain FKS1, active compounds read low 0.979 | S. cerevisiae deletion strains, locus YLR357W, strain rsc2, active compounds read low 0.98 | S. cerevisiae deletion strains, locus YLR370C, strain arc18, active compounds read low 1.01 | S. cerevisiae deletion strains, locus YLR371W, strain rom2, active compounds read low 0.985 | S. cerevisiae deletion strains, locus YLR384C, strain iki3, active compounds read low 0.977 | S. cerevisiae deletion strains, locus YLR418C, strain cdc73, active compounds read low 0.946 | S. cerevisiae deletion strains, locus YML016C, strain PPZ1, active compounds read low 1.02 | S. cerevisiae deletion strains, locus YML032C, strain rad52, active compounds read low 0.987 | S. cerevisiae deletion strains, locus YML120C, strain ndi1, active compounds read low 0.99 | S. cerevisiae deletion strains, locus YML124C, strain tub3, active compounds read low 0.985 | S. cerevisiae deletion strains, locus YMR058W, strain fet3, active compounds read low 1.01 | S. cerevisiae deletion strains, locus YMR078C, strain ctf18, active compounds read low 0.991 | S. cerevisiae deletion strains, locus YMR125W, strain sto1, active compounds read low 0.951 | S. cerevisiae deletion strains, locus YMR129W, active compounds read low 0.997 | S. cerevisiae deletion strains, locus YMR205C, strain PFK2, active compounds read low 0.984 | S. cerevisiae deletion strains, locus YMR223W, strain ubp8, active compounds read low 0.973 | S. cerevisiae deletion strains, locus YMR231W, strain pep5, active compounds read low 0.985 | S. cerevisiae deletion strains, locus YMR307W, strain GAS1, active compounds read low 1.02 | S. cerevisiae deletion strains, locus YNL067W, strain RPL9B, active compounds read low 1 | S. cerevisiae deletion strains, locus YNL071W, strain lat1, active compounds read low 0.998 | S. cerevisiae deletion strains, locus YNL128W, strain TEP1, active compounds read low 1.01 | S. cerevisiae deletion strains, locus YNL183C, strain NPR1, active compounds read low 1 | S. cerevisiae deletion strains, locus YNL209W, strain ssb2, active compounds read low 1.02 | S. cerevisiae deletion strains, locus YNL233W, strain BNI4, active compounds read low 0.997 | S. cerevisiae deletion strains, locus YNL248C, strain rpa49, active compounds read low 1.03 | S. cerevisiae deletion strains, locus YNL250W, strain rad50, active compounds read low 0.989 | S. cerevisiae deletion strains, locus YNL271C, strain bni1, active compounds read low 0.98 | S. cerevisiae deletion strains, locus YNL298W, strain CLA4, active compounds read low 0.999 | S. cerevisiae deletion strains, locus YNL307C, strain MCK1, active compounds read low 0.987 | S. cerevisiae deletion strains, locus YNL322C, strain KRE1 (second series), active compounds read low 0.965 | S. cerevisiae deletion strains, locus YNL322C, strain KRE1, active compounds read low 1.01 | S. cerevisiae deletion strains, locus YNR049C, strain mso1, active compounds read low 0.991 | S. cerevisiae deletion strains, locus YNR052C, strain pop2, active compounds read low 0.997 | S. cerevisiae deletion strains, locus YOL006C, strain TOP1, active compounds read low 1.03 | S. cerevisiae deletion strains, locus YOL012C, strain htz1 1.88 | S. cerevisiae deletion strains, locus YOL147C, strain pex11, active compounds read low 0.987 | S. cerevisiae deletion strains, locus YOR001W, strain rrp6, active compounds read low 0.972 | S. cerevisiae deletion strains, locus YOR061W, strain CKA2, active compounds read low 1.03 | S. cerevisiae deletion strains, locus YOR069W, strain VPS5, active compounds read low 1.02 | S. cerevisiae deletion strains, locus YOR070C, strain gyp1, active compounds read low 1.01 | S. cerevisiae deletion strains, locus YOR080W, strain dia2, active compounds read low 0.967 | S. cerevisiae deletion strains, locus YOR083W, strain WHI5, active compounds read low 0.964 | S. cerevisiae deletion strains, locus YOR106W, strain vam3, active compounds read low 0.957 | S. cerevisiae deletion strains, locus YOR136W, strain idh2, active compounds read low 0.988 | S. cerevisiae deletion strains, locus YOR144C, strain elg1, active compounds read low 0.989 | S. cerevisiae deletion strains, locus YOR184W, strain ser1, active compounds read low 0.978 | S. cerevisiae deletion strains, locus YOR231W, strain MKK1, active compounds read low 1.06 | S. cerevisiae deletion strains, locus YOR265W, strain rbl2, active compounds read low 0.985 | S. cerevisiae deletion strains, locus YOR270C, strain vph1, active compounds read low 0.995 | S. cerevisiae deletion strains, locus YOR290C, strain snf2, active compounds read low 1.03 | S. cerevisiae deletion strains, locus YOR316C, strain cot1, active compounds read low 0.998 | S. cerevisiae deletion strains, locus YPL051W, strain arl3, active compounds read low 1.01 | S. cerevisiae deletion strains, locus YPL078C, strain atp4, active compounds read low 0.951 | S. cerevisiae deletion strains, locus YPL106C, strain sse1, active compounds read low 0.964 | S. cerevisiae deletion strains, locus YPL240C, strain hsp82, active compounds read low 0.998 | S. cerevisiae deletion strains, locus YPL241C, strain CIN2, active compounds read low 1.02 | S. cerevisiae deletion strains, locus YPL256C, strain CLN2, active compounds read low 1.04 | S. cerevisiae deletion strains, locus YPR119W, strain clb2, active compounds read low 0.99 | S. cerevisiae deletion strains, locus YPR141C, strain kar3, active compounds read low 1 | S. cerevisiae deletion strains, locus YPR163C, strain tif3, active compounds read low 0.998 | S. cerevisiae deletion strains, locus YPR167C, strain met16, active compounds read low 0.985 | S. cerevisiae deletion strains, strain wtn01, active compounds read low 0.97 | S. cerevisiae strains, strain wild type, active compounds read low 1.02
active: S. cerevisiae deletion strains, locus YKR026C, strain gcn3, active compounds read low 1.47 [resistant]

— PubChem BioAssay AID1159580 (chemical genetic matrix, 2015)
